# According to PubChem BioAssay (NCI):
# Compounds without any hit were thinned out: in the full panel of roughly 83,000, 20% have a hit.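 Single-concentration screen, 48 h exposure, 96-well plates. Endpoint: percent growth. Below 10 = active.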 Unmarked numbers belong to inactive results. Active and inactive are the calls of the source.
# What was measured:
# Experiment in all cases: NCI-60 one-dose screen, 48 h (100 = growth as untreated, 0 = no growth, -100 = all killed)
# [1] = test system: HCT-15 colon; settings: 10 µM unless noted
# [2] = test system: HT29 colon; settings: 10 µM unless noted
# [3] = test system: SNB-75 CNS; settings: 10 µM unless noted
# [4] = test system: SNB-19 CNS; settings: 10 µM unless noted
# [5] = test system: U251 CNS; settings: 10 µM unless noted
# [6] = test system: PC-3 prostate; settings: 10 µM unless noted
# [7] = test system: SK-MEL-5 melanoma; settings: 10 µM unless noted
# [8] = test system: UACC-62 melanoma; settings: 10 µM unless noted
# [9] = test system: SK-MEL-28 melanoma; settings: 10 µM unless noted
# [10] = test system: SK-MEL-2 melanoma; settings: 10 µM unless noted
# [11] = test system: EKVX NSCLC; settings: 10 µM unless noted
# [12] = test system: SN12C renal; settings: 10 µM unless noted
# [13] = test system: UO-31 renal; settings: 10 µM unless noted
# [14] = test system: TK-10 renal; settings: 10 µM unless noted
# [15] = test system: ACHN renal; settings: 10 µM unless noted
# [16] = test system: CAKI-1 renal; settings: 10 µM unless noted
# [17] = test system: A498 renal; settings: 10 µM unless noted
# [18] = test system: CCRF-CEM leukemia; settings: 10 µM unless noted
# [19] = test system: MOLT-4 leukemia; settings: 10 µM unless noted
# [20] = test system: LOX IMVI melanoma; settings: 10 µM
SMILES,growth [1],growth [2],growth [3],growth [4],growth [5],growth [6],growth [7],growth [8],growth [9],growth [10],growth [11],growth [12],growth [13],growth [14],growth [15],growth [16],growth [17],growth [18],growth [19],growth [20]
COc1ccc(C(=O)/C=C/c2ccc(OCc3ccccc3)c(OC)c2)cc1OC,9.77% (active),15.1%,-15.9% (active),14.4%,10.1%,37%,34.9%,29%,70.4%,72.7%,80.4%,1.82% (active),31.4%,62.7%,38.3%,38.8%,102%,9.36% (active),–,–
C=Cn1cc(C(=O)O)c(=O)c2cc(F)c(N3CCN(c4nccc(-c5nccs5)n4)CC3)cc21,-51.5% (active),-52% (active),-23.3% (active),-0.431% (active),5.03% (active),8.48% (active),-47.7% (active),-84.7% (active),-38.5% (active),-83.2% (active),-24.2% (active),-16.8% (active),-61.5% (active),-13.2% (active),-43% (active),-37.1% (active),-21.4% (active),15.3%,1.77% (active),–
N#Cc1c(-c2cccc(Cl)c2Cl)cc(-c2c[nH]c3ccccc23)[nH]c1=O,49.7%,110%,79.6%,77.2%,68.9%,26.5%,51.6%,47.7%,83.5%,87.7%,53%,53.6%,43.1%,108%,59%,53%,128%,33.1%,–,–
N#Cc1c(-c2ccccc2Cl)cc(-c2c[nH]c3ccccc23)[nH]c1=O,48.7%,107%,25.7%,69.5%,67%,72.8%,63.8%,50.3%,65.3%,49%,68.1%,61.5%,58.7%,102%,63.9%,55.5%,116%,32.2%,34.7%,–
COc1ccc(NC(=O)[C@H](CO)NC(=O)OC(C)(C)C)cc1C(=O)Nc1cccc(C2CC(=O)c3c(cc(OC)c(OC)c3OC)O2)c1 (some centres undefined),33%,49.4%,51.4%,69.2%,61.9%,49.8%,27.9%,49.1%,71.4%,53.1%,81.2%,49%,40.4%,103%,56.2%,38.6%,105%,23.3%,16.2%,–
C#CCOc1ccc(/C=N/Nc2nc(-c3ccc(F)cc3)cs2)cc1OC,41.2%,78.8%,81.8%,77.5%,89.4%,24.2%,3.86% (active),46.7%,76.5%,60.8%,62.5%,68.9%,48.4%,156%,64.5%,–,80.7%,26.3%,12.1%,62.4%
O=C1NC(=O)c2c1c1c3cc(Br)ccc3[nH]c1c1oc3ccc(F)cc3c21,21.5%,36.4%,-11.6% (active),-16.9% (active),-55.5% (active),-66% (active),2.9% (active),0.264% (active),-20.7% (active),-58.3% (active),20.7%,-39.1% (active),10.8%,66.7%,-72.5% (active),-64.8% (active),-83.1% (active),2.94% (active),–,–
OCC1(CCCc2ccccc2)CCCN(c2nccc3ccccc23)C1 (centres undefined),27.7%,21.3%,40.5%,44.2%,40.1%,52.2%,-60% (active),38.7%,32.4%,30.7%,23.4%,44.4%,26.9%,50.1%,–,38.6%,63.3%,49.2%,32.3%,35.8%
CN(C)CCn1c2ccccc2c2nc3cc4ccccc4cc3nc21,-35.8% (active),-50.4% (active),43%,28.9%,-69.3% (active),3.43% (active),14.6%,57.2%,-80.1% (active),60.1%,36.8%,32.3%,12.3%,53%,7.52% (active),4.76% (active),80.8%,18.3%,7.22% (active),–
CCN(CC)c1ccc(/C=N/Nc2nc(-c3ccc(C)cc3)cs2)c(O)c1,67.2%,83.5%,92.1%,89.6%,90%,70.5%,79.7%,80.6%,95%,79.7%,79.2%,99.7%,83.2%,–,96.3%,78%,105%,88.2%,80%,88.2%
CC1=C(C(=O)c2ccccc2)C(c2ccc(-n3cncn3)cc2)n2c(nc3ccccc32)N1 (centres undefined),83.9%,93.7%,76.4%,74.9%,71.7%,78.7%,89.7%,70.6%,106%,101%,64.4%,79.4%,-22.7% (active),104%,88.8%,62.8%,113%,70.9%,66.9%,–
COc1cc(C2CC(c3cc(OC)c(OC)c(OC)c3)=NN2C(C)=O)ccc1OCc1ccccc1 (centres undefined),34.6%,38%,49.3%,52.2%,44.3%,9.84% (active),9.77% (active),24%,42.1%,21.3%,32.6%,41.1%,8.63% (active),32.1%,28.2%,29%,55.1%,40.2%,8.79% (active),–
COc1ccc(C(=O)/C=C/c2ccc(OC)c(OCc3ccccc3)c2)cc1OC,1.81% (active),5.47% (active),39.7%,17.3%,7.69% (active),25.1%,31.9%,14.8%,39.8%,55.8%,25.2%,7.92% (active),–,20.5%,21.8%,–,108%,12.9%,–,-26% (active)
N/C(=N\c1nc2ccccc2s1)NC(=O)NCCCCCCO,57.7%,76.2%,20.6%,51.6%,69%,47.3%,-3.23% (active),49.1%,76.5%,50.1%,19.6%,45.5%,43.5%,51.2%,39.5%,32%,61%,60.3%,4.34% (active),–
COc1cc(C2CC(c3cc(OC)c(OC)c(OC)c3)=NN2c2ccccc2)ccc1OCc1ccc(C)cc1 (centres undefined),86.2%,85.7%,84.1%,91.7%,96.7%,92.9%,92.3%,78.8%,103%,88.1%,94.1%,95.1%,84.8%,118%,99.6%,77.8%,102%,106%,91.6%,–
N#Cc1ccc(C(=O)Nn2c(N)cc3ccccc3c2=O)cc1,103%,103%,111%,94.6%,98%,94.6%,99.4%,86.1%,104%,104%,85.8%,89.9%,64.9%,119%,92.9%,78%,113%,94.7%,84.6%,–
